Where “and” joins values, the source holds several entries; their conditions need not be identical. Equal entries are not always repeated. Records with an inconclusive call do not appear. Some structures have more than one record in an assay (separate samples or runs), and their calls can disagree. Calls of active or inactive are those of the source. Unless noted, the call rests on the fitted dose curve; in most records, active means well fitted curve in the direction sought with a large enough effect in the repeat runs; inconclusive means weak or mixed curves; inactive means no such curve, though single readings can be large; an effect the other way counts as inactive or inconclusive.
Key:
[1] = qHTS assay to identify small molecule antagonists of the sonic hedgehog signaling (Shh) pathway (AID 1259369; calls by dose curve; further: nearly all actives have a fitted effect of over 45% in size; further: potency means the concentration at half of the fitted maximal effect)
In short: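 Antagonist mode: compound added to 3T3 Gli1-Luc cells followed by conditioned-medium stimulation, 24 h at 37 C, 5% CO2. Inhibition taken as loss of Gli1-driven luciferase luminescence.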

[2] = biological target: Estrogen receptor beta (Homo sapiens) (UniProt Q92731); test: qHTS assay to identify small molecule agonists of the estrogen receptor beta (ER-beta) signaling pathway (AID 1259377; active means well fitted activation curve with a large enough effect in the signal ratio in the repeat runs, not every such curve was filed as active; the % refers to the signal ratio)
In short: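 A UAS-controlled beta-lactamase reporter in ER-beta-UAS-bla HEK293T cells reports receptor activation. Compounds act for 16 hr at 37C in 2% charcoal-stripped serum, and a FRET substrate is read by fluorescence after 2 hours.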

[3] = biological target: Estrogen receptor beta (Homo sapiens) (UniProt Q92731); test: qHTS assay to identify small molecule antagonists of the estrogen receptor beta (ER-beta) signaling pathway (AID 1259378; active means well fitted inhibition curve with a large enough effect in the signal ratio in the repeat runs, not every such curve was filed as active; the % refers to the signal ratio)
In short: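 Antagonist mode: compounds added to beta-lactamase reporter HEK293T ER-beta-UAS cells stimulated with E2 (1nM final), 16 hr at 37C. LiveBLAzer B/G FRET substrate, 2 hours room temperature, fluorescence read-out.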

[4] = qHTS assay to identify small molecule agonists of the estrogen receptor beta (ER-beta) signaling pathway - cell viability counter screen (AID 1259380); further: nearly all actives have a fitted effect of over 30% in size; further: potency means the concentration at half of the fitted maximal effect
In short: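 Cell viability counter screen: CellTiter-Glo luminescence (30 min, room temperature) measured in the same wells as the beta-lactamase readout, after 16 hr compound exposure at 37C of ER-beta-bla HEK293T cells in 2% charcoal-stripped FBS medium.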

[5] = qHTS assay to identify small molecule antagonists of the estrogen receptor beta (ER-beta) signaling pathway - cell viability counter screen (AID 1259382); further: nearly all actives have a fitted effect of over 55% in size; further: potency means the concentration at half of the fitted maximal effect
In short: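 Cytotoxicity was measured in the same wells by CellTiter-Glo luminescence after 30 min at room temperature. Cells were ER-beta-bla HEK293T in charcoal-stripped serum, given compound together with 1 nM E2 and incubated 16 h at 37C.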

[6] = biological target: Estrogen receptor (Homo sapiens) (UniProt P03372); test: qHTS assay to identify small molecule agonists of the estrogen receptor alpha (ER-alpha) signaling pathway in the presence of an antagonist (AID 1259383; calls by dose curve; further: top concentration of the series differs between compounds; nearly all actives have a fitted effect of over 15% in size)
In short: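 Agonist-mode confirmation run in the presence of 10.0nM (final) ICI-182,780 antagonist. The reporter was ERE-driven luciferase in VM7Luc4E2 cells, grown in charcoal-stripped serum. Cells were exposed to 15-concentration compound series for 22hr, then ONE-Glo luminescence was read.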

[7] = qHTS assay to identify small molecule agonists or antagonists of the thyroid stimulating hormone receptor (TSHR) signaling pathway - wild type cell line counter screen (AID 1259384; calls by dose curve)
In short: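 Counter screen in untransfected Hek293: compounds (15-point titration, triplicate) plus phosphodiesterase inhibitor Ro20-1724 added after 18 h plating; 30 min RT. Intracellular cAMP via competitive d2/cryptate immunoassay, 1 h incubation.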

[8] = biological target: Thyrotropin receptor (Homo sapiens) (UniProt P16473); test: qHTS assay to identify small molecule antagonists of the thyroid stimulating hormone receptor (TSHR) signaling pathway (AID 1259385; calls by dose curve; further: nearly all actives have a fitted effect of over 20% in size; further: potency means the concentration at half of the fitted maximal effect)
In short: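 Antagonist mode: compound-treated TSHR-expressing HEK293 cells were stimulated with 1.5 ng/mL TSH (final) in presence of Ro20-1724 for 30 min at RT. HTRF cAMP detection after 1 h; each compound tested at 15 concentrations, triplicate.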

[9] = qHTS assay to identify small molecule agonists of the estrogen receptor alpha (ER-alpha) signaling pathway in the presence of an antagonist - cell viability counter screen (AID 1259386); further: series mostly up to about 92 µM; nearly all actives have a fitted effect of over 30% in size
In short: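 Compounds tested at 15 concentrations for 22 h at 37C alongside 10.0nM (final) ICI-182,780 antagonist, in VM7Luc4E2 cells grown in phenol red-free, charcoal-stripped medium. Viability read by CellTiter-Fluor fluorescence after 1 h reagent incubation.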

[10] = biological target: Progesterone receptor (Homo sapiens) (UniProt P06401); test: qHTS assay to identify small molecule agonists of the progesterone receptor (PR) signaling pathway (AID 1346784; calls by dose curve; further: nearly all actives have a fitted effect of over 30% in size)
In short: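 Agonist mode, quantitative HTS format in a HEK 293T line expressing a UAS-controlled beta-lactamase reporter; 16 hr compound exposure at 37C in 2% charcoal-stripped FBS, then LiveBLAzer B/G FRET fluorescence.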

[11] = biological target: Progesterone receptor (Homo sapiens) (UniProt P06401); test: qHTS assay to identify small molecule antagonists of the progesterone receptor (PR) signaling pathway (AID 1346795; active means well fitted inhibition curve with a large enough effect in the signal ratio in the repeat runs, not every such curve was filed as active; the % refers to the signal ratio; further: potency means the concentration at half of the fitted maximal effect)
In short: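 HEK293T PR-UAS-bla reporter cells in charcoal-stripped serum (2%) received compound after a 6 hr settling period, followed by R5020 agonist at 1 nM final; 16 hr incubation preceded the FRET substrate step and fluorescence measurement.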

[12] = qHTS assay to identify small molecule antagonists of the progesterone receptor (PR) signaling pathway - cell viability counter screen (AID 1346798); further: nearly all actives have a fitted effect of over 50% in size; further: potency means the concentration at half of the fitted maximal effect
In short: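 Same-well multiplex: after 16 hr at 37C with compound and R5020 stimulation, HEK293T cells carrying a UAS-bla reporter received LiveBLAzer substrate (2 hr RT), then CellTiter-Glo (30 min RT) for luminescent viability.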

[13] = qHTS assay to identify small molecule agonists of the progesterone receptor (PR) signaling pathway - cell viability counter screen (AID 1346799; calls by dose curve; further: nearly all actives have a fitted effect of over 45% in size; further: potency means the concentration at half of the fitted maximal effect)
In short: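 Counter screen for cytotoxicity: compound-treated PR-UAS-bla HEK293T cells (16 hr, 37C, 5% CO2) were assayed with CellTiter-Glo, luminescence measured after 30 min at room temperature.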

[14] = qHTS assay to identify small molecule antagonists of the TGF-beta/Smad signaling pathway - cell viability counter screen (AID 1346824); further: nearly all actives have a fitted effect of over 50% in size
In short: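 Cytotoxicity counter-screen run in the same wells as the beta-lactamase Smad reporter read: CellTiter-Glo luminescence after 30 min at room temperature. HEK 293T SBE-bla cells had 5 hr compound exposure at 37 C with TGF-beta1 (0.25 ng/mL stock).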

[15] = qHTS assay to identify small molecule agonists of the TGF-beta/Smad signaling pathway - cell viability counter screen (AID 1346829); further: top concentration of the series differs between compounds; nearly all actives have a fitted effect of over 45% in size
In short: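 In parallel with the Smad reporter read, viability of HEK 293T cells stably carrying SBE-bla is quantified by ATP luminescence following 5 hr compound treatment.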

[16] = qHTS assay to identify small molecule agonists of the TGF-beta/Smad signaling pathway (AID 1346859; active means well fitted activation curve with a large enough effect in the signal ratio in the repeat runs, not every such curve was filed as active; the % refers to the signal ratio; further: series mostly up to about 77 µM)
In short: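 Smad-responsive beta-lactamase reporter cells (HEK 293T) received compounds from DMSO stocks after overnight attachment, were incubated 5 hr, then treated 2 hr with FRET substrate before dual-emission fluorescence measurement (405 nm excitation).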

[17] = biological target: Thyrotropin-releasing hormone receptor (Homo sapiens) (UniProt P34981); test: qHTS assay to identify small molecule antagonists of the thyrotropin-releasing hormone receptor (TRHR) signaling pathway (AID 1346877; active means well fitted inhibition curve with a large enough effect in the repeat runs, not every such curve was filed as active; further: series mostly up to about 51 µM)
In short: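 Antagonist mode: after a 5 min room-temperature compound exposure, cells were stimulated with 1 nM (final) TRH. Dye-loaded TRHR-HEK293 cells were used, and calcium-dependent fluorescence was followed for 3 min, with 15-point titrations run in triplicate.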

[18] = biological target: Thyrotropin-releasing hormone receptor (Homo sapiens) (UniProt P34981); test: qHTS assay to identify small molecule agonists of the thyrotropin-releasing hormone receptor (TRHR) signaling pathway (AID 1346891; calls by dose curve;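 further: HEK293 cells expressing TRHR with calcium dye readout; series mostly up to about 58 µM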)
In short: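 Agonist-mode calcium mobilisation screen: TRHR-transfected HEK293 cells cultured overnight (18 h), dye-loaded for 2 h at 37 °C, exposed to compounds, and monitored by fluorescence for 3 min.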

[19] = qHTS assay to identify small molecule agonists of the androgen receptor (AR) signaling pathway in the presence of an antagonist - cell viability counter screen (AID 1259379); further: nearly all actives have a fitted effect of over 25% in size; further: potency means the concentration at half of the fitted maximal effect
In short: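 Cytotoxicity counter-screen run in the same wells as the nilutamide-challenged (3.0 µM final) AR agonist assay in MDA-kb2 cells. Compounds tested at 15 concentrations for 16 h, 37 °C without CO2; CellTiter-Fluor fluorescence read.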

Measured: Potency

Thyrotropin receptor (Homo sapiens), sequence (P16473 whole entry, looked up): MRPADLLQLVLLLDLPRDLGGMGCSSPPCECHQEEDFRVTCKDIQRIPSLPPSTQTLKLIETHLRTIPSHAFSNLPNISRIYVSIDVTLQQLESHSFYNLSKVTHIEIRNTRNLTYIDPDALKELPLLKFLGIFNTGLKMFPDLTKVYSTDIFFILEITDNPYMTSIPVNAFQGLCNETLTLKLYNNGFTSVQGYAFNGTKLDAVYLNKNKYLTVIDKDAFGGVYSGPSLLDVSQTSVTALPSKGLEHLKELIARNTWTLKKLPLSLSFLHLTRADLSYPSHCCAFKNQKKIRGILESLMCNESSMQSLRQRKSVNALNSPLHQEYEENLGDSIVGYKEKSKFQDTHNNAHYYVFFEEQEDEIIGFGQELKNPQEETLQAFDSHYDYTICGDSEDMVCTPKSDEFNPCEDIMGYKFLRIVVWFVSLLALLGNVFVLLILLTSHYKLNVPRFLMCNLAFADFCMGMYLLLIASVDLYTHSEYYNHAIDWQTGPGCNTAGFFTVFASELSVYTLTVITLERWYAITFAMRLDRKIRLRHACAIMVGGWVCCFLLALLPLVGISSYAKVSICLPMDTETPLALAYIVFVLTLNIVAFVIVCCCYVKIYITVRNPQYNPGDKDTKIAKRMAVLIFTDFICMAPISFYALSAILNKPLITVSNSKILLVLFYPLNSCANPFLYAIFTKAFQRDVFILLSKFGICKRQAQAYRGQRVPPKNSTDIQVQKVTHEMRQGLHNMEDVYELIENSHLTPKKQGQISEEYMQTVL
Thyrotropin-releasing hormone receptor (Homo sapiens), sequence (P34981 whole entry, looked up): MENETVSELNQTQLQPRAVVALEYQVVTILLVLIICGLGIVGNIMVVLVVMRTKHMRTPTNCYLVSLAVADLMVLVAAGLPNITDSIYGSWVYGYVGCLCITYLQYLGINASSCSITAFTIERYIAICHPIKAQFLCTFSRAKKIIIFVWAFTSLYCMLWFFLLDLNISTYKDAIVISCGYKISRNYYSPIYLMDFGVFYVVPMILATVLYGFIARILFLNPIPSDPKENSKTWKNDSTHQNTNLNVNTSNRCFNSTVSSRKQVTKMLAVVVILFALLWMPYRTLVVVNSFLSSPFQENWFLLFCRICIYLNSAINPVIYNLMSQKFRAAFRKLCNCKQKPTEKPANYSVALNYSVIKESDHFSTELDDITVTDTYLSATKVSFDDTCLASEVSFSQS
Estrogen receptor beta (Homo sapiens), sequence (Q92731 whole entry, looked up): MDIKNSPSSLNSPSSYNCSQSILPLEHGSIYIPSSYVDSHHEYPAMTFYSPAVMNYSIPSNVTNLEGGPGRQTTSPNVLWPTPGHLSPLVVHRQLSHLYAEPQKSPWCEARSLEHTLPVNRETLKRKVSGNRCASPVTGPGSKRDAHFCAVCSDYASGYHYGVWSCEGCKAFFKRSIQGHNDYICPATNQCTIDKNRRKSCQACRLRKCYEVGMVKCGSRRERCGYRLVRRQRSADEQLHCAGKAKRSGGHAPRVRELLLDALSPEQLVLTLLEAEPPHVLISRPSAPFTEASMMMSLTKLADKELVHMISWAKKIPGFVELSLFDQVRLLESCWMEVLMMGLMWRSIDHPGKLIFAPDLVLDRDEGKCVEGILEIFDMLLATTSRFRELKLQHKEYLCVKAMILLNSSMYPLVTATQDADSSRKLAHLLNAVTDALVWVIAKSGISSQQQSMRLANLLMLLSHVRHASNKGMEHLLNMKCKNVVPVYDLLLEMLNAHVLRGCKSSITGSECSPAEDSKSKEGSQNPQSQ
Progesterone receptor (Homo sapiens), sequence (P06401 whole entry, looked up): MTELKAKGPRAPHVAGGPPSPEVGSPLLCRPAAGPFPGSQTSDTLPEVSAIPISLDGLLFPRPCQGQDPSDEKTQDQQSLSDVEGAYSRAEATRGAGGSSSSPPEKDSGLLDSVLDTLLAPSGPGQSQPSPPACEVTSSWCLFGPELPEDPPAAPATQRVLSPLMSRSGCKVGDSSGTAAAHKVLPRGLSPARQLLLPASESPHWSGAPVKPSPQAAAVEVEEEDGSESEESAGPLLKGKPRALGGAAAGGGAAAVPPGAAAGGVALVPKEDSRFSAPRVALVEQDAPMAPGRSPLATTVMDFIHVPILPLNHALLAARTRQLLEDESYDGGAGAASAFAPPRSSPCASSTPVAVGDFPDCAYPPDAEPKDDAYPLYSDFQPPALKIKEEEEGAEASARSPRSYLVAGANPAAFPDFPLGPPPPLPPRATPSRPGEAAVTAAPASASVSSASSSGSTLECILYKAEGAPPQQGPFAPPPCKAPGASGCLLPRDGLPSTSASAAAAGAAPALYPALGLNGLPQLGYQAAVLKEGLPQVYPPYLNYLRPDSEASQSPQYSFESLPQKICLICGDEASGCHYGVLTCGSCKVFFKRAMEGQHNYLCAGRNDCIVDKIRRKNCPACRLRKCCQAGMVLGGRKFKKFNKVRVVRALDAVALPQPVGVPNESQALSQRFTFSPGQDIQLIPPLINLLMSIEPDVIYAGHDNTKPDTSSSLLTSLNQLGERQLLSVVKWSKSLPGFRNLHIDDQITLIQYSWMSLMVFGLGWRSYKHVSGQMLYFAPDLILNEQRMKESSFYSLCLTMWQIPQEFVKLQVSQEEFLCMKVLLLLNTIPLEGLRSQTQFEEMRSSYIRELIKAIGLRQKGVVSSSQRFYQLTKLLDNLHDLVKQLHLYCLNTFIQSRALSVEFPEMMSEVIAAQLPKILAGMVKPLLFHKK
Estrogen receptor (Homo sapiens), sequence (P03372 whole entry, looked up): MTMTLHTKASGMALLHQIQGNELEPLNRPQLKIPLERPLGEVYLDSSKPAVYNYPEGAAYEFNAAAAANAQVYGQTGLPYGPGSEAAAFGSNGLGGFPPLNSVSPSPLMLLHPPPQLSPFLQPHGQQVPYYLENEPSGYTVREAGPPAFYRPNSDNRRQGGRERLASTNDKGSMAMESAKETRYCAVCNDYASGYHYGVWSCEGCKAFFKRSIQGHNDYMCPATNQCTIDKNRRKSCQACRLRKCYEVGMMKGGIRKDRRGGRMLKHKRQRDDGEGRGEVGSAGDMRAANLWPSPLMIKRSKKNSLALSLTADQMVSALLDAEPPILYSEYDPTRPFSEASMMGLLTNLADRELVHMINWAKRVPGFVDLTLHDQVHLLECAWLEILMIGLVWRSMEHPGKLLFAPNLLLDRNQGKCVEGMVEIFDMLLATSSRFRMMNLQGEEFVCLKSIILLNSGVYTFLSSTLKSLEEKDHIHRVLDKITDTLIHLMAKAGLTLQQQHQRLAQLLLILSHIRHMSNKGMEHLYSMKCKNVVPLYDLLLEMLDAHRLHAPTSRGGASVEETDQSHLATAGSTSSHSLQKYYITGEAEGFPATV

CCn1c2ccccc2c2cc(N)ccc21
15.2 µM (active) and inactive: [1]
active: [4] 17.1 µM and 15.4 µM | [11] 34.4 µM
not listed: [19]
inactive: all other assays above

CNCCC(Oc1ccc(C(F)(F)F)cc1)c1ccccc1 (configuration not stated)
inactive: [2] | [7] | [9] | [14] | [15] | [16] | [17]
67.7 µM (active) and inactive: [8]
active: [1] 15.2 µM | [19] 53.8 µM and 26.6 µM | [4] 26.9 µM and 13.3 µM | [5] 24 µM and 11.9 µM | [12] 60.3 µM and 29.8 µM | [13] 30.2 µM and 13.3 µM

O=C(Cl)c1cccc(C(=O)Cl)c1
not listed: [6] | [11]
inactive: all other assays above

CC(C)(C)c1ccccc1
not listed: [6] | [11] | [18]
inactive: all other assays above

c1cnc2cc3c(cc2n1)C1CNCC3C1
not listed: [7] | [8] | [18]
inactive: all other assays above

C[N+]1([O-])CCOCC1
not listed: [6] | [8] | [11]
inactive: all other assays above

From PubChem BioAssay (Tox21)
